Assays:
Assay in all cases: inhibition of PEG-3 promoter-driven reporter – cell-based, HeLa, luciferase, CREF/GAPDH counter-screen panel, dose response (AID 624167)
PEG-3 [1] = target: PEG-3 (UniProt Q6IN02); conditions: CREF/GAPDH counter-screens; HeLa PEG-Prom luciferase reporter, overnight, run 1, dose range 1, at 100 µM (top of the series) unless noted
PEG-3 [2] = target: PEG-3 (UniProt Q6IN02); conditions: CREF/GAPDH counter-screens; HeLa PEG-Prom luciferase reporter, overnight, run 2, dose range 1, at 100 µM (top of the series) unless noted
Rat fibroblasts (CREF) [3] = conditions: CREF/GAPDH counter-screens; run 1, dose range 1, at 100 µM (top of the series)
Rat fibroblasts (CREF) [4] = conditions: CREF/GAPDH counter-screens; run 2, dose range 1, at 100 µM (top of the series)

PEG-3, sequence (Q6IN02 whole entry, looked up): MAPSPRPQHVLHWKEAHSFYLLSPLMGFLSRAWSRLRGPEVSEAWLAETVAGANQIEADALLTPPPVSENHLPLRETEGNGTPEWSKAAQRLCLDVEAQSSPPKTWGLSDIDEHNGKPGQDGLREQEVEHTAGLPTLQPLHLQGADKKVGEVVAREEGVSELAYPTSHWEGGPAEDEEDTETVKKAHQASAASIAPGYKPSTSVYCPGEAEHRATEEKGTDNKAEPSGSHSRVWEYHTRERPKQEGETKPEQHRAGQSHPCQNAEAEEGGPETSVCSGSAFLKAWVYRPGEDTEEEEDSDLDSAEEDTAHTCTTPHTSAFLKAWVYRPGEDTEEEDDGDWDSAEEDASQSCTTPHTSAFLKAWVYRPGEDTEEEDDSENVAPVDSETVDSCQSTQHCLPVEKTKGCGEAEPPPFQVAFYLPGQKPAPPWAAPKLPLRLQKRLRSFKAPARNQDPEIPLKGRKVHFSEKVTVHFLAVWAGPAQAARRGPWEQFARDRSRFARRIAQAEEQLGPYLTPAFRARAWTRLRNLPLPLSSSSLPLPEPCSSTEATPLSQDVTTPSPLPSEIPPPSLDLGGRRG

Row | Structure (SMILES) | inhibition (PEG-3 [1]) [%] | inhibition (PEG-3 [2]) [%] | inhibition (Rat fibroblasts (CREF) [3]) [%] | inhibition (Rat fibroblasts (CREF) [4]) [%]
1 | COc1cccc2nc3c(C(=O)NCCN(C)C)cccc3cc12 | 98.9 | 101 | 98 | 95.2
2 | Cc1cc(N2CCN(C)CC2)ccc1NC(=O)c1c2c(nc3ccccc13)CCN(Cc1ccccc1)C2 | 101 | 98.9 | 99.4 | 99.8
3 | O=C(NNC(=O)c1cccnc1SCc1cccc([N+](=O)[O-])c1)c1ccccn1 | 65.1 | 56.6 | 46.9 | 42.9
4 | Oc1c(I)cc(Cl)c2cccnc12 | 71.1 | 41.4 | 87 | 85.5
5 | Cc1cc(C)c2sc(NNC(=O)c3ccc(S(=O)(=O)N4CCc5ccccc5C4)cc3)nc2c1 | 84.2 | 94.7 | 53.3 | 25.5
6 | CC(C)Cc1ccc(C(C)C(N)=NCCc2ccccc2)cc1 (stereo not drawn) | 97.4 | 102 | 100 | 99.2
7 | Cc1nn(-c2nc3ccccc3[nH]2)c(=O)c2ccccc12 | 97.5 | 96.4 | 100 | 101

From PubChem BioAssay
